# Measured values: PubChem BioAssay (NCI)
# Compounds without any hit were thinned out: in the full panel of roughly 83,000, 20% have a hit.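 The test compound was applied at a single concentration to cells in 96-well plates for 48 hours, and percent growth was recorded.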 A number with no mark means an inactive call. Active and inactive are the calls of the source. How the source made its calls: active means growth percent below 10; inactive means the rest.
# Tested on: HL-60(TB) leukemia
# Assay: NCI-60 one-dose screen, 48 h (100 = growth as untreated, 0 = no growth, -100 = all killed)
# Settings: 10 µM unless noted
row,SMILES,growth
1,C=CC(=O)N[C@H](/C=C/C(=O)OCC)Cc1ccc(-c2cc(Cl)cc(Cl)c2)cc1,76.5%
2,COc1cc2ccc(C(C)=O)cc2cc1OC,133%
3,CSC(SC)=C(C#N)c1nc2ccccc2s1,44.6%
4,Cc1cc(-c2cc(OC(=O)c3ccccc3)ccc2Cl)cc2nnc(Nc3ccc(OCCN4CCCC4)cc3)nc12,116%
5,NCCNc1nc2ccc(F)cc2c2c(=O)c3cc(F)ccc3sc12,21.2%
6,C#Cc1ccc(-n2c(/C=C/c3cc(OC)cc(OC)c3)nc3ncccc3c2=O)cc1,68.1%
7,C(=Nc1ccc(-c2ccc(N=Cc3ccccc3)cc2)cc1)c1ccccc1,107%
8,CCN(CC)CCOc1ccc(Nc2ncc3cc(-c4c(Cl)cccc4Cl)c(=O)n(CCOC)c3n2)cc1,-19.2% (active)
9,CCOC(=O)CC(C)=N,93.9%
10,O=C1C=CC(=O)N1c1cccc2c1CCCC2,34.2%
11,C=CC(=O)Nc1cccc(-c2nc(SC)nc(NCCc3ccc(OC)c(OC)c3)c2C#N)c1,25.6%
12,CC(C)(O)CCl,120%
13,COc1cccc2c(=O)c3c(sc12)c(NCCN(C)C)nc1ccccc13,15.1%
14,Cc1ccc2nc(-c3ccc(OCC(=O)N=Nc4c(O)[nH]c5ccccc45)cc3)[nH]c2c1,88.9%
15,CC(/C=N/N1C(=O)c2ccccc2C1=O)c1ccccc1 (stereo unspecified),108%
16,C=C(C)[C@H]1CC/C(C)=C/CC[C@]2(C)O[C@H]2CC/C(COC(C)=O)=C\C1=O,117%
